# “And” between values parts separate entries of the source, which are not always exact repeats. Equal entries are not always repeated. Hit rate of the full screen: of about 420,000 compounds, about 50,000 (12%) were called active. Roughly 26% stayed inconclusive and do not appear here. The sample holds actives, similar compounds and a random draw of the others, so the mix is not that of the screen. Calls come from the whole dose curve; as a rule, active = well fitted inhibition curve with a large enough effect; inconclusive = small, poorly fitted or top-dose-only effect; inactive = flat fitted curve, though single readings scatter.
# Assay: qHTS for Inhibitors of human tyrosyl-DNA phosphodiesterase 1 (TDP1): qHTS in cells in presence of CPT; note: nearly all actives have a fitted effect of over 55% in size
# Settings: chicken DT40 Tdp1-/-;hTDP1 cells + 20 nM CPT, ATP luminescence, 48 h; series mostly up to 46.2 µM; activity change, negative = growth inhibition: at the top concentration
# Summary of the method: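 Chicken DT40 Tdp1-/- cells stably complemented with human TDP1 were seeded at 400 cells/well in medium containing 20 nM camptothecin, exposed to pin-transferred compounds, and grown at 37 °C for at least 48 hr. Viability was read as ATP luminescence.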
# % is set by controls: 0 for no effect and ±100 for the full control effect; potency is the fitted concentration of half-maximal effect.
Structure (SMILES),"activity change, negative = growth inhibition",Potency
Cc1ccc2c(C(=O)CN3CCCC3)c(C)[nH]c2c1,-19.6% (inactive),
Cc1ccc(-c2ccc(CCC(=O)O)n2-c2ccc(C(N)=O)cc2)cc1,-23.8% (inactive),
COC(=O)C(C)Oc1ccc2c(c1)O/C(=C\c1cccc(Br)c1)C2=O (centres undefined),-0.346% (inactive),
CCOC(=O)c1ccc(NC(=S)N2CCCC2)cc1,5.97% (inactive),
C[C@H](CO)N1C[C@H](C)[C@@H](CN(C)Cc2ccc3c(c2)OCO3)OCc2cnnn2CCCC1=O,9% (inactive),
CCOC(=O)C1=CCC(c2ccc(F)cc2)N(S(=O)(=O)c2ccc(C)cc2)C1 (centres undefined),,16.4 µM (active)
NS(=O)(=O)c1ccc2nc(NC(=O)COc3ccccc3)sc2c1,-3.67% (inactive),
NC(=O)C1=C[C@@H](c2ccc3c(c2)OCO3)C[C@@H](OCCCCO)O1,21.5% (inactive),
Cc1cccc(NC(=O)C2CCCN(C(=O)Nc3ccc(F)cc3)C2)c1C (centres undefined),-26.8% (inactive),
C/C(=N\NC(=O)OC(C)(C)C)c1ccc[nH]1,-10.6% (inactive),
CCOC(=O)c1ccc(NC2Nc3cc(C)nn3S2)cc1 (centres undefined),-0.261% (inactive),
CC(C)(C)C(=O)Nc1ccc(-c2cn3cccnc3n2)cc1,-23.9% (inactive),
Cc1ccn2c(=O)c(C(=O)NCCC3=CCCCC3)c(O)nc2c1,,23.1 µM (active)
CCCc1c2oc(C(=O)O)cc(=O)c2cc2c(=O)cc(C(=O)O)n(CC)c12,16.1% (inactive),
CC1CN(C(=S)Nc2cccc(F)c2)CC(C)O1 (centres undefined),-2.76% (inactive),
Cn1ncc(Br)c1C(=O)NC1CCCC1,-11.4% (inactive),
O=C1CN(C(=O)c2ccccc2F)C(c2ccc(F)cc2)c2cc(F)ccc2N1 (centres undefined),19.9% (inactive),
CCOC(=O)C1(CCOc2ccccc2)CCN(Cc2ccc(C#CCCO)cc2)CC1,,18.4 µM (active)
Cc1ccc(S(=O)(=O)NC(=O)Nc2nc(-c3ccc(F)c(F)c3)cs2)cc1,4.32% (inactive),
CC(C)Oc1ccc(CN2CCC(n3nccc3NC(=O)c3cccnc3)CC2)cc1,-19.1% (inactive),
COc1cccc(-n2nc(C(=O)N3CCN(Cc4ccccc4)CC3)c3ccccc3c2=O)c1,,20.6 µM (active)
CCN(CC)CCN(C(=O)c1cc(Cl)sc1Cl)c1nc2cc3c(cc2s1)OCO3,-22.6% (inactive),
CCn1cc(C(=O)OCC(=O)Nc2cc(C)cc(C)c2)c(=O)c2ccc(C)nc21,-22.5% (inactive),
Cn1c(=O)[nH]c(=O)c2c1[nH]c(=S)n2Cc1ccccc1,-2.11% (inactive),
C/C(N)=C(/C#N)C(=O)COC(=O)c1cc(-c2ccc(C)cc2)nc2ccccc12,-28.9% (inactive),
Cc1nn(-c2ccc(N3CCCCC3)nn2)c(C)c1CCC(=O)NCc1ccccc1F,-16% (inactive),

Structure (SMILES),"activity change, negative = growth inhibition",Potency
COc1ccc(NC(=O)CSc2nnnn2-c2cccc(OC)c2)cc1,-2.26% (inactive),
O=C(CCc1ccc(S(=O)(=O)N2CCOCC2)cc1)OCC(=O)c1ccc(Br)cc1,9.72% (inactive),
O=C(CN1CCOCC1)N/N=C/c1ccc(-c2ccc(Br)cc2)o1,15.3% (inactive),
Cc1ccccc1C(=O)Nc1ccccc1NC(=O)c1ccccc1C,-8.28% (inactive),
COc1ccc(NC(=O)C2=CC(c3ccc(OC)c(OC)c3)=NS(=O)(=O)N2C)cc1,,23.1 µM (active)
O=C(NC1CCCC1)C(c1ccco1)N(C(=O)c1ccco1)c1ccc(F)cc1 (centres undefined),1.1% (inactive),
O=C(OCc1cc(=O)n2nc(C3CC3)sc2n1)c1ccccc1Cl,-26.1% (inactive),
COc1ccccc1CNC(=O)COc1ccc(C)nc1[N+](=O)[O-],-22.6% (inactive),
CCNC(=O)C1(C)CCCN(C(=O)c2ccc3ccccc3n2)C1 (centres undefined),-17.1% (inactive),
O=S(=O)(c1ccc2nc(N3CCN(c4cccc(Cl)c4)CC3)ccc2c1)N1CCCCC1,4.01% (inactive),
Cc1ccc(-c2nc(-c3ccncc3)no2)c(C)c1,-6.9% (inactive),
CC1(C(=O)NS(=O)(=O)c2ccccc2)CCN1C(=O)c1ccccc1 (centres undefined),5.22% (inactive),
CCc1nc(N2CCN(C(C)=O)CC2)c2c3c(sc2n1)CCCC3,-8.38% (inactive),
CCOC(=O)N1CCN(S(=O)(=O)c2ccc(-n3cnnn3)cc2)CC1,-11.6% (inactive),
Oc1c(C(c2ccc(F)cc2)N2CCN(Cc3ccccc3)CC2)sc2nc(-c3ccco3)nn12 (centres undefined),-26.3% (inactive),
O=Cc1c(Nc2ccccc2Cl)nc2ccccn2c1=O,9.71% (inactive),
Cc1cccn2cc(-c3cccc(S(=O)(=O)N4CCCCC4)c3)nc12,-24% (inactive),
Cc1cccc(NC(=S)N2CCC(O)CC2)c1C,5.79% (inactive),
CCOC(=O)c1sc2nc(C)[nH]c(=O)c2c1C,0.124% (inactive),
O=C(COc1ccc(Cl)cc1[N+](=O)[O-])N1CCCCC1,-12.8% (inactive),
COc1ccc(-n2c(-c3ccc(OC)c(OC)c3)n[nH]c2=S)cc1,24.6% (inactive),
Cc1ccccc1N1CC(C(=O)Nc2ccc(S(=O)(=O)N3CCCC3)cc2)CC1=O (centres undefined),-23.3% (inactive),
COc1ccc(NC(=O)N2CCCC2C(=O)NCc2ccccc2Cl)cc1 (centres undefined),-17.9% (inactive),
Cc1cccc(C)c1NC(=S)N1CCCCCC1,-7.74% (inactive),
Cc1ccc(S(=O)(=O)N2CCOCC2)cc1C(=O)Nc1ccccc1N1CCCC1,-26.6% (inactive),
O=C(c1ccc(F)cc1)N1CCC(n2nnc3ccccc32)CC1,1.92% (inactive),

Structure (SMILES),"activity change, negative = growth inhibition",Potency
Cc1ccc2c(c1)C(c1ccccc1)N(C(=O)c1ccc(F)cc1)CC(=O)N2 (centres undefined),-4.21% (inactive),
Cc1cc(C)cc(NC(=O)Cc2csc(C)n2)c1,10% (inactive),
O=C(Nc1cc(C(F)(F)F)ccc1Cl)c1ccc2c(c1)CCN2S(=O)(=O)c1ccccc1,,18.4 µM (active)
CCN1CCC2(CC1)N=C(c1ccc(F)cc1)C(=S)N2C(=O)c1ccc(C)cc1,,8.2 µM (active)
O=C(CCN1CCc2ccccc2C(O)(c2ccccc2)C1)c1ccc2c(c1)OCCO2 (centres undefined),,2.31 µM (active)
COC(=O)c1ccc(NC(=O)c2cc(S(=O)(=O)N3CCC(C)CC3)cn2C)cc1,2.23% (inactive),
CCNC(=O)CC1C(=O)N(c2ccc(OC)cc2)C(=O)N1CCOC (centres undefined),-3.13% (inactive),
COCCCNC(=O)Cn1cc(/C=C(\C#N)C(=O)N2CCN(c3ccccc3)CC2)c2ccccc21,3.39% (inactive),
CC1(C(=O)NCC2CCOCC2)Cc2c(-c3cccc(C(N)=O)c3)ccnc2O1 (centres undefined),,25.9 µM (active)
Cn1c(Nc2ccccc2)cc(=O)n(C)c1=O,4.61% (inactive),
CCCn1c(SCC(=O)c2ccc3c(c2)OCCO3)nnc1C(C)C,,23.1 µM (active)
CCOC(=O)N1CCc2c(sc3c2c(=O)n(Cc2ccccc2)c(=O)n3CC(=O)Nc2cccc(C)c2)C1,-5.93% (inactive),
COc1ccccc1C(=O)Nc1c(C(=O)Nc2ccc(C)cc2)oc2ccccc12,,20.6 µM (active)
Cc1nc2c(OCc3ccc(Cl)cc3Cl)cccn2c1N(C)CC1CC1,,16.4 µM (active)
O=C(COC(=O)c1ccc(O)cc1O)NNC(=O)c1cccs1,2.24% (inactive),
COc1ccccc1-c1sc2ccccc2c1-c1ccc(C(C)=O)cc1,-23% (inactive),
CC(C)C(=O)N1CC(=O)Nc2ccc(F)cc2C1c1ccc(F)cc1 (centres undefined),-8.49% (inactive),
CN(CC(=O)Nc1ccccc1F)CC(=O)Nc1ccccc1Br,-2.65% (inactive),
CCOC(=O)c1[nH]c2c(c1-c1ccccc1)C(=O)CC(c1ccc(Cl)cc1)C2 (centres undefined),-17.1% (inactive),
CCN(CC)CCCN1C(=O)C(=O)/C(=C(/O)c2c(C)nc3ccccn23)C1c1ccc(C)o1 (centres undefined),-12.8% (inactive),
CC(=O)Nc1ccc(N2CCOCC2)c(C(=O)Nc2cccc(C)c2)c1,,13 µM (active)
O=C(c1cccc(-n2cccc2)c1)N1CCN(S(=O)(=O)c2ccc(F)cc2)CC1,-14.8% (inactive),
COc1ccc(CCNS(=O)(=O)c2ccc(F)cc2)cc1OC,-13.6% (inactive),
O=C(CCN1CCCO1)N1CCCC(N2CCN(c3cccc(C(F)(F)F)c3)CC2)C1 (centres undefined),-2.8% (inactive),
O=[N+]([O-])c1ccc(S(=O)(=O)N2CCN(c3nc(-c4ccccc4)nc4ccccc34)CC2)cc1,1.79% (inactive),
Cc1cccc(OCC(=O)N(Cc2ccc(C(C)C)cc2)Cc2ccco2)c1C,,16.4 µM (active)

Structure (SMILES),"activity change, negative = growth inhibition",Potency
COc1ccc(C(=O)NCCCN2CCOCC2)cc1Br,-0.798% (inactive),
Cc1ccc(CN2COc3cc(C)c4c(oc(=O)c5ccccc54)c3C2)cc1,-24% (inactive),
CCCc1nc(N)nc2c1C(=O)CC(C)(C)C2,-16.3% (inactive),
CCN(CC)CCCN=C(N)N,-4.33% (inactive),
COc1ccccc1-n1nnnc1SCC(=O)NC(=O)Cc1ccccc1,-8.14% (inactive),
Cc1c(S(=O)(=O)N2CC(C)CC(C)C2)c(=O)n(C)c(=O)n1C (centres undefined),21.5% (inactive),
CCn1ccnc1CN(C)C(=O)c1cc(COc2ccc(-n3cncn3)cc2)on1,-21.3% (inactive),
OCCC1CN(Cc2ccc3nsnc3c2)CCN1C1CCCC1 (centres undefined),1.15% (inactive),
c1csc(-c2nnc(COc3ccc4c(c3)OCO4)o2)c1,11.7% (inactive),
O=[N+]([O-])c1ccc(C=NN=Cc2ccc([N+](=O)[O-])cc2)cc1,-3.28% (inactive),
CCOc1cc(/C=N/NC(=O)c2c(C)nc3ccc(Cl)cn23)ccc1O,,13 µM (active)
CC(Nc1nc(N2CCCC2)nc2ccccc12)c1ccccc1 (centres undefined),,23.1 µM (active)
O=C(CSc1nnc(-c2cccs2)n1-c1ccccc1)NCc1ccco1,2.07% (inactive),
Oc1ccc2ccccc2c1N=Nc1nccs1,,1.16 µM (active)
C[C@@H](C(=O)Nc1ccc2ccccc2c1)[C@@H]1C[C@@]1(C)[C@@H](NC(=O)c1cccnc1)c1ccccc1,-18.3% (inactive),
COc1ccc([C@H]2N[C@]3(CCCN(Cc4ccco4)C3=O)[C@H]3C(=O)N(C)C(=O)[C@@H]23)cc1,-16.7% (inactive),
COc1ccc(N)cc1NC(=O)CN1CCOCC1,-5.1% (inactive),
C/C(=N\NC(=O)c1cc(-c2ccc(O)cc2)nc2ccccc12)c1cccnc1,,20.6 µM (active)
O=C(Nc1cccc(F)c1)c1coc(=O)c(Br)c1,,1.3 µM (active)
CCN1C(=O)[C@@H]2[C@@H](c3ccc(-c4cccc(Cl)c4)cc3)N3CCC[C@@]3(C(=O)OC)[C@@H]2C1=O,,14.6 µM (active)
Cn1nnnc1SCC(=O)NNC(=O)c1ccc(Br)cc1,0.881% (inactive),
Cc1ccc(S(=O)(=O)c2c[nH]c3ccc(C)cc3c2=O)cc1,-15.1% (inactive),
Cc1ccc(Nc2c(-c3ccc(C)s3)nc3ccccn23)cc1,,16.4 µM (active) and 20 µM (active)
CCc1nc2ccc(C(=O)NCc3ccc(OC)cc3)cn2c1N(CC)Cc1cccc(Br)c1,,23.1 µM (active)
O=C(NCc1ccncc1)C(=O)NCc1ccco1,-14.1% (inactive),
COc1cc2ccccc2cc1C(=O)Nc1ccc(N2CCOCC2)cc1,-6.18% (inactive),

# Source: PubChem BioAssay AID686979 (National Center for Advancing Translational Sciences (NCATS), 2013)
